{
  "source": "PubChem BioAssay",
  "key": {"[1]": {"test": "growth inhibition, single agents and combos, LFS_MB_1R, cell-based, cisplatin or BGB combos, synergistic combos for chromothripsis tumors (AID 1671452);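 further: cells exposed for 96 hours before readout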", "details": "LFS_MB_1R medulloblastoma cells, stronger effect = higher value"}, "[2]": {"test": "growth inhibition, single agents and combos, CRL2098, cell-based, BGB or cisplatin IC20 combos, synergistic combos for chromothripsis tumors (AID 1671454);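 further: cells exposed for 96 h before readout; 0% = vehicle DMSO and 100% = killing by high DMSO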", "details": "CRL2098 osteosarcoma cells, drug combinations, stronger effect = higher value"}, "[3]": {"test": "growth inhibition, single agents and combos, HD-MB03, cell-based, BGB or cisplatin IC20 combos, synergistic combos for chromothripsis tumors (AID 1671455; in the data active means inhibition above about 83%;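 further: 0% = vehicle DMSO and 100% = high DMSO as cytotoxic control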)", "details": "HD-MB03 medulloblastoma cells, stronger effect = higher value"}, "[4]": {"test": "growth inhibition, single agents and combos, UWB1.289, cell-based, BGB or cisplatin combos, synergistic combos for chromothripsis tumors (AID 1671456);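 further: cells exposed to compound for four days; 0% = vehicle DMSO and 100% = killing by high DMSO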", "details": "UWB1.289 ovarian carcinoma cells, stronger effect = higher value"}, "[5]": {"test": "growth inhibition, single agents and combos, LFS_MB_2R, cell-based, cisplatin combos, synergistic combos for chromothripsis tumors (AID 1671457);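 further: cells exposed to compound for four days before readout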", "details": "LFS_MB_2R medulloblastoma cells, stronger effect = higher value"}, "[6]": {"test": "UWB1.289_BRCA1 ovarian cancer growth, cell-based, BGB or cisplatin combinations (AID 1671459)", "details": "UWB1.289 BRCA1 ovarian carcinoma, drug combinations, stronger effect = higher value"}, "[7]": {"test": "drug combination toxicity in non-malignant astrocytes – cell-based, BGB or cisplatin IC20 combos, cytotoxicity control for chromothriptic childhood tumor combination screen (AID 1671460);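 further: cells exposed to compounds for 96 hours before viability readout; 0% = vehicle and 100% = killing control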", "details": "Human astrocytes, viability inhibition, drug combinations, at 0.5 µM, stronger effect = higher value"}, "[8]": {"test": "CRL1545 cell growth, single agent and combined, cisplatin and BGB IC20 combos (AID 1671464);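 further: cells exposed to compound for 96 hours before readout; 0% = vehicle DMSO and 100% = high DMSO killing control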", "details": "CRL1545 osteosarcoma cells, stronger effect = higher value"}, "[9]": {"test": "P. berghei load reduction in hepatocytes – cell-based, HepG2, luciferase luminescence, HepG2 viability, primary screen (AID 624349; in the data active means parasite load remaining mostly below about 12%, no sharp cut-off; inactive means mostly above about 10%;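 further: 100% = mean of DMSO negative control wells on the same plate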)", "details": "P. berghei liver stage in HepG2, luciferase luminescence, concentration not given here; parasite load remaining: stronger effect = lower value; viability: measured here: HepG2 viability without parasites"}, "[10]": {"test": "liver-stage malaria parasite load reduction – cell-based, known kinase inhibitor set, luminescence, hepatoma host viability (AID 624392; call rule not given here;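 further: infected cells incubated roughly two days before readout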)", "details": "Plasmodium liver stage in hepatoma cells, luciferase luminescence, concentration not given here; liver cell % of control: measured here: host liver cell viability; parasite % of control: stronger effect = lower value"}, "[11]": {"test": "compounds altering circadian rhythm period length – cell-based, LOPAC library, luminescence reporter (AID 2774; call rule not given here;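 further: values are relative to mean of DMSO wells on each plate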)", "details": "circadian reporter cells, at 7 µM, actives lie on both sides"}, "[12]": {"test": "compounds altering viability of human ES cells (AID 493140; call rule not given here;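 further: cells exposed to compounds for four days before counting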)", "details": "human embryonic stem cell survival screen; stronger effect = higher value"}, "[13]": {"test_system": "Hepatitis C virus NS3 helicase", "test": "blockers of NS3h binding to ssDNA – biochemical, fluorescence polarization, LOPAC1280 library, primary screen (AID 687035; in the data active means inhibition above about 37%)", "details": "Purified HCV NS3 helicase, Cy5-dT15 ssDNA binding fluorescence polarization; stronger effect = higher value; concentration not given here"}, "[14]": {"test": "compounds altering Cy5-DNA-NS3h complex signal – biochemical, LOPAC1280, artefact control for HCV NS3 helicase inhibitor project (AID 687037; call rule not given here)", "details": "Cy5-DNA-NS3h complex fluorescence interference counterscreen"}, "[15]": {"test": "blockers of cellular phospholipid synthesis – cell-based, LOPAC library, screen 4, primary screen (AID 1347384; call rule not given here)", "details": "animal cells, phospholipid biosynthesis inhibition screen; at 10 µM"}, "[16]": {"target": "NAD(+) hydrolase SARM1 (Homo sapiens) (UniProt Q6SZW1)", "sequence (Q6SZW1 whole entry, looked up)": "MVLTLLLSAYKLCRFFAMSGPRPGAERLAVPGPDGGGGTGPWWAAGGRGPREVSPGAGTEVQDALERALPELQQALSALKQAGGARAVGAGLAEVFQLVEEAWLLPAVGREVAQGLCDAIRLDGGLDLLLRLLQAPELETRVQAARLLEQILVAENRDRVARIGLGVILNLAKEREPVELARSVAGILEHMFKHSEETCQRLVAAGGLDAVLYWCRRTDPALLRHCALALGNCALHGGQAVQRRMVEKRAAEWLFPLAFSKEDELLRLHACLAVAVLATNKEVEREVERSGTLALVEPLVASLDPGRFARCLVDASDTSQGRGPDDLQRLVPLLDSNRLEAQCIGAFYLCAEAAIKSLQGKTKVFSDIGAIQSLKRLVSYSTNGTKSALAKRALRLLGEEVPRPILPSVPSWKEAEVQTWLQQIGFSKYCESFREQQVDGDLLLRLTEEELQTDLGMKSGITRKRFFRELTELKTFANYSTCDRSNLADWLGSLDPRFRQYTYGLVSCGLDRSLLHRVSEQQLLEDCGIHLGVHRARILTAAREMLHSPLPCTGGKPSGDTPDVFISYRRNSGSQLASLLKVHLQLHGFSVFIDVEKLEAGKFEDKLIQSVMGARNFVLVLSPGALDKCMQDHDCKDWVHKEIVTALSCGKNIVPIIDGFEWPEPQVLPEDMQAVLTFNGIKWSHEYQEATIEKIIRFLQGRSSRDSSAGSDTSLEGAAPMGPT", "test": "blocking NAD cleavage by SARM1 SAM-TIR – cell lysate, NAD-Glo luminescence (AID 1508614;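 active means compound whose remaining NAD level is above about 45 nM, limit read from the data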)", "details": "SAM-TIR HEK293T lysate NADase, at 1 µM, stronger effect = higher value"}, "[17]": {"target": "Mitogen-activated protein kinase 7 (Homo sapiens) (UniProt Q13164)", "sequence (Q13164 whole entry, looked up, the tested form may be a part)": "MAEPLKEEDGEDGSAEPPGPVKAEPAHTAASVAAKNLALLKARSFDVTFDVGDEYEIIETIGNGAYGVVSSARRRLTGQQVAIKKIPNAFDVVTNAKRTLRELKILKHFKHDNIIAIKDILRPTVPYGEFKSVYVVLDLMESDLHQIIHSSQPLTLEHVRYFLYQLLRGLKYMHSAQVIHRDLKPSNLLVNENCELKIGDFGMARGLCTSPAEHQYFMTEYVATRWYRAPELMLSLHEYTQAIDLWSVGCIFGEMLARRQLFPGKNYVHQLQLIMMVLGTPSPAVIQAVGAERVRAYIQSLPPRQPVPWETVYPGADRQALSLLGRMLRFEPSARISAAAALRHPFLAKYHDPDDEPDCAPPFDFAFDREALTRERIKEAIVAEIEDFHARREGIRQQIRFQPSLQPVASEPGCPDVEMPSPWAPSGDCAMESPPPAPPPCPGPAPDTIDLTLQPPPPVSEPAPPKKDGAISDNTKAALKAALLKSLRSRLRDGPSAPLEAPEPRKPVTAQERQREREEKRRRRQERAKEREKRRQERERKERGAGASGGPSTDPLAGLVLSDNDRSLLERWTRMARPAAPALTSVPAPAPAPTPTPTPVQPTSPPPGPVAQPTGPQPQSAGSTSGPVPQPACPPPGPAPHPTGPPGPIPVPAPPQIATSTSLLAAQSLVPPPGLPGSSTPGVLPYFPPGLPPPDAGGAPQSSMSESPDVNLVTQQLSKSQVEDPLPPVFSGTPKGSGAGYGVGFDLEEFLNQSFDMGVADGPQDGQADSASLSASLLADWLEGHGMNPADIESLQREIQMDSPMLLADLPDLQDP", "test": "Gal4-ERK5 driven luciferase induction – cell-based, HTS, primary screen (AID 1508626;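 active means luciferase signal above three times the same-plate solvent-only control wells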;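 further: luciferase driven by Gal4-ERK5 fusion binding five Gal4 sites before minimal TATA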)", "details": "HeLa Gal4-ERK5 transactivation, 18 h, at 5 µM, stronger effect = higher value"}, "[18]": {"test": "galactose survival enhancers in mitochondrial complex I cybrids – cell-based, galactose medium, ATP luminescence, primary screen (AID 1645843;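 active means z-score of at least 1.8 in each of two replicates, scored against plate mean and spread of sample wells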;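 further: positive z means more ATP and so rescue of galactose-driven cybrid death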)", "details": "complex I mutant cybrid cells, 72 h, stronger effect = higher value"}, "[19]": {"details": "measured here: combination with cisplatin, at 0.5 µM"}, "[20]": {"details": "measured here: combination with cisplatin, at 5 µM"}},
  "note": "Several values for one entry are separate records, joined by “and”; a condition that tells them apart may be missing. Identical values can stand only once. Activity calls are given as the source filed them. Unless noted, no stated cut-off is given here; in the data, active means inhibition above about 80%; inactive means the rest.",
  "data": [
    {"smiles": "O=C(/C=C/c1cccc(S(=O)(=O)Nc2ccccc2)c1)NO", "values": [
      {"measurement": "inhibition", "setting": "[1]; at 0.5 µM", "value": "31.6% (inactive)"},
      {"measurement": "inhibition", "setting": "[1]; measured here: combination with BGB IC40, at 0.05 µM", "value": -40, "unit": "%"},
      {"measurement": "inhibition", "setting": "[1]; [19]", "value": 39.8, "unit": "%"},
      {"measurement": "inhibition", "setting": "[1]; [20]", "value": 99.9, "unit": "%"},
      {"measurement": "inhibition", "setting": "[2]; at 0.5 µM", "value": "-17% (inactive)"},
      {"measurement": "inhibition", "setting": "[2]; measured here: combination with BGB at IC20, at 0.5 µM", "value": -63.8, "unit": "%"},
      {"measurement": "inhibition", "setting": "[2]; measured here: combination with cisplatin at IC20, at 0.5 µM", "value": 6.33, "unit": "%"},
      {"measurement": "inhibition", "setting": "[3]; at 0.5 µM", "value": "86.6% (active)"},
      {"measurement": "inhibition", "setting": "[3]; measured here: combo with BGB at IC20, at 0.5 µM", "value": 88.4, "unit": "%"},
      {"measurement": "inhibition", "setting": "[3]; measured here: combo with cisplatin at IC20, at 0.5 µM", "value": 99, "unit": "%"},
      {"measurement": "inhibition", "setting": "[4]; at 0.5 µM", "value": "41% (inactive)"},
      {"measurement": "inhibition", "setting": "[4]; measured here: inhibition with BGB combination, at 0.05 µM", "value": -3.28, "unit": "%"},
      {"measurement": "inhibition", "setting": "[4]; measured here: inhibition with cisplatin combination, at 0.05 µM", "value": 9.18, "unit": "%"},
      {"measurement": "inhibition", "setting": "[5]; at 0.5 µM", "value": "37.4% (inactive)"},
      {"measurement": "inhibition", "setting": "[5]; [19]", "value": 58.7, "unit": "%"},
      {"measurement": "inhibition", "setting": "[5]; [20]", "value": 105, "unit": "%"},
      {"measurement": "inhibition", "setting": "[6]; BGB combination, concentration series, at 5 µM", "value": 99.6, "unit": "%"},
      {"measurement": "inhibition", "setting": "[6]; at 0.5 µM", "value": "41.8% (inactive)"},
      {"measurement": "inhibition", "setting": "[6]; cisplatin combination, concentration series, at 5 µM", "value": 120, "unit": "%"},
      {"measurement": "inhibition", "setting": "[7]", "value": "31.9% (inactive)"},
      {"measurement": "inhibition", "setting": "[7]; measured here: combo with BGB IC20", "value": 38.1, "unit": "%"},
      {"measurement": "inhibition", "setting": "[7]; measured here: combo with cisplatin IC20", "value": 9.25, "unit": "%"},
      {"measurement": "inhibition", "setting": "[8]; at 0.5 µM", "value": "90.5% (active)"},
      {"measurement": "inhibition", "setting": "[8]; measured here: with BGB IC20 combination, at 0.5 µM", "value": 88.7, "unit": "%"},
      {"measurement": "inhibition", "setting": "[8]; measured here: with cisplatin IC20 combination, at 0.5 µM", "value": 91.2, "unit": "%"},
      {"measurement": "inhibition", "setting": "[8]; single agent, at 0.05 µM", "value": -2.13, "unit": "%"},
      {"measurement": "inhibition", "setting": "[8]; single agent, at 5 µM", "value": 85.5, "unit": "%"}
    ]},
    {"smiles": "O=C1c2ccccc2-[n+]2ccc3c([nH]c4ccccc43)c21", "values": [
      {"measurement": "parasite load remaining", "setting": "[9]", "value": "1.89% (inactive)"},
      {"measurement": "viability", "setting": "[9]", "value": 32.8, "unit": "%"}
    ]},
    {"smiles": "CC(C)(O)c1cc2nc(-c3cnc(N)nc3)nc(N3CCOCC3)c2s1", "values": [
      {"measurement": "liver cell % of control", "setting": "[10]", "value": "68.4% and 67.7% and 82.5%"},
      {"measurement": "parasite % of control", "setting": "[10]", "value": "539% (inactive) and 545% (inactive) and 563% (inactive)"}
    ]},
    {"smiles": "CC(=O)O[C@H]1C[C@@H]2CC[C@@H]3[C@H](CC[C@@]4(C)[C@H]3C[C@H]([N+]3(C)CCCCC3)[C@@H]4OC(C)=O)[C@@]2(C)C[C@@H]1[N+]1(C)CCCCC1", "values": [
      {"measurement": "period change", "setting": "[11]", "value": "-0.015 h (inactive)"},
      {"measurement": "survival", "setting": "[12]", "value": "6.75 (inactive)"},
      {"measurement": "parasite load remaining", "setting": "[9]", "value": "119% (inactive) and 39.7% (inactive)"},
      {"measurement": "viability", "setting": "[9]", "value": "75.7% and 111%"},
      {"measurement": "inhibition", "setting": "[13]", "value": "1% (inactive)"},
      {"measurement": "fluorescence ratio (interference)", "setting": "[14]", "value": "1 (inactive)"},
      {"measurement": "outcome", "setting": "[15]", "value": "inactive"},
      {"measurement": "remaining NAD", "setting": "[16]", "value": "10 nM (inactive)"},
      {"measurement": "luciferase signal", "setting": "[17]", "value": "40 AU (inactive)"},
      {"measurement": "z-score", "setting": "[18]", "value": "0.28 (inactive) and 0.73 (inactive)"}
    ]}
  ]
}
